Results taken from PubChem BioAssay (NCI).
Compounds without any hit were thinned out: in the full panel of roughly 83,000, 20% have a hit.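 Cell lines were cultured in 96-well plates, exposed to a single compound concentration, and assessed for percent growth 48 hours later.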 Active and inactive are the calls of the source. How the source made its calls: active means growth percent below 10; inactive means the rest.

Legend:
Assay in all cases: NCI-60 one-dose screen, 48 h (100 = growth as untreated, 0 = no growth, -100 = all killed)
Settings in all cases: 10 µM unless noted
DU-145 prostate = system: DU-145 prostate
K-562 leukemia = system: K-562 leukemia
MALME-3M melanoma = system: MALME-3M melanoma
MDA-MB-231 breast = system: MDA-MB-231 breast
RXF 393 renal = system: RXF 393 renal
SF-268 CNS = system: SF-268 CNS
SF-295 CNS = system: SF-295 CNS
SF-539 CNS = system: SF-539 CNS
UACC-257 melanoma = system: UACC-257 melanoma
M14 melanoma = system: M14 melanoma

Measured: growth

O=C(Nc1ccc(Cl)c(C(F)(F)F)c1)Nc1ccc2oc(=O)ccc2c1
inactive: DU-145 prostate 40.5% | K-562 leukemia 19.1% | MALME-3M melanoma 42.6% | MDA-MB-231 breast 69.3% | RXF 393 renal 89.2% | SF-268 CNS 65% | SF-539 CNS 63.3% | UACC-257 melanoma 64.4% | M14 melanoma 49.6%
active: SF-295 CNS 5.31%

NS(=O)(=O)c1ccc(Nc2nc(N/N=C/C=C/c3ccccc3)nc(Nc3ccccc3)n2)cc1
active: RXF 393 renal -8.45%
inactive: DU-145 prostate 42.5% | K-562 leukemia 27.1% | MALME-3M melanoma 50.7% | MDA-MB-231 breast 47.9% | SF-268 CNS 46% | SF-295 CNS 44.5% | SF-539 CNS 39.4% | UACC-257 melanoma 79.2% | M14 melanoma 40.3%

Cc1ccc2c(n1)C(=O)C(Cl)=C(Nc1ccc(C#N)cc1)C2=O
active: K-562 leukemia 5.72%
inactive: DU-145 prostate 112% | MALME-3M melanoma 27% | MDA-MB-231 breast 92.3% | RXF 393 renal 92.1% | SF-268 CNS 97% | SF-295 CNS 118% | SF-539 CNS 100% | UACC-257 melanoma 74.8% | M14 melanoma 86.2%

O=C(CSc1nnc(-c2ccc(Cl)cc2)n1-c1ccccc1)Nc1ccc(Cl)cc1
active: SF-539 CNS -15%
inactive: DU-145 prostate 62.1% | K-562 leukemia 59.1% | MALME-3M melanoma 51% | MDA-MB-231 breast 12.9% | RXF 393 renal 22.9% | SF-268 CNS 41.4% | SF-295 CNS 17.2% | UACC-257 melanoma 88.2% | M14 melanoma 62.7%

CCOc1cccc(/C(N)=N/C(N)=N/c2nc3ccccc3s2)c1
inactive: DU-145 prostate 83.4% | K-562 leukemia 77.3% | MALME-3M melanoma 115% | MDA-MB-231 breast 74.3% | RXF 393 renal 110% | SF-268 CNS 86.5% | SF-295 CNS 37.7% | SF-539 CNS 104% | UACC-257 melanoma 113% | M14 melanoma 93.2%

CN1CCN(c2ccc(Nc3nc(NCCNS(=O)(=O)c4ccc5ccccc5c4)c4sccc4n3)cc2)CC1
active: K-562 leukemia 1.59% | MALME-3M melanoma 2.39% | M14 melanoma -82.6%
inactive: DU-145 prostate 84% | MDA-MB-231 breast 74.3% | RXF 393 renal 29.4% | SF-268 CNS 63.3% | SF-295 CNS 102% | SF-539 CNS 65% | UACC-257 melanoma 65.7%

O=C(CSc1cc[n+](CCCCO)c2ccccc12)n1ccc2ccccc21
inactive: DU-145 prostate 110% | K-562 leukemia 98.2% | MALME-3M melanoma 99.7% | MDA-MB-231 breast 88.2% | RXF 393 renal 107% | SF-268 CNS 109% | SF-295 CNS 99.7% | SF-539 CNS 99.2% | UACC-257 melanoma 95.2% | M14 melanoma 96.6%

O=C(Nc1ccc(N2CCOCC2)cc1)Nc1ccc2c(ccn2C(=O)c2cccc(F)c2)c1
inactive: DU-145 prostate 60.2% | K-562 leukemia 77.3% | MALME-3M melanoma 49.4% | MDA-MB-231 breast 60.1% | SF-268 CNS 65.2% | SF-295 CNS 32.5% | SF-539 CNS 28.3% | UACC-257 melanoma 61.2% | M14 melanoma 51.3%
active: RXF 393 renal -0.178%

CC(=O)c1cc(C(=O)N2c3ccccc3Sc3ccccc32)n2c1ccc1ccccc12
inactive: DU-145 prostate 75% | K-562 leukemia 23.6% | MALME-3M melanoma 62% | MDA-MB-231 breast 97.4% | RXF 393 renal 66.9% | SF-268 CNS 67.5% | SF-295 CNS 41% | SF-539 CNS 69.1% | UACC-257 melanoma 51.8% | M14 melanoma 40.8%

CC(=O)/C(N=Nc1ccc2oc(=O)ccc2c1)=C(\C)O
inactive: DU-145 prostate 48.5% | MALME-3M melanoma 58.3% | MDA-MB-231 breast 61.2% | RXF 393 renal 51.6% | SF-268 CNS 45.7% | SF-295 CNS 22.5% | SF-539 CNS 51.5% | UACC-257 melanoma 37.5% | M14 melanoma 35.7%
active: K-562 leukemia 9.96%

Cn1cc(-c2cc3ncnc(Nc4ccc(NC(=O)Nc5cc(C(C)(C)C)on5)cc4)c3s2)cn1
active: K-562 leukemia 8.65% | RXF 393 renal -5.22% | SF-295 CNS -37.8% | SF-539 CNS -47.8%
inactive: DU-145 prostate 47.8% | MALME-3M melanoma 17.3% | MDA-MB-231 breast 28% | SF-268 CNS 45.5% | UACC-257 melanoma 25.3% | M14 melanoma 11.6%

COc1ccccc1N1CCN(C2=C(Cl)C(=O)c3ncccc3C2=O)CC1
inactive: DU-145 prostate 48% | MALME-3M melanoma 58.8% | MDA-MB-231 breast 86.4% | RXF 393 renal 71% | SF-268 CNS 87.6% | SF-295 CNS 107% | SF-539 CNS 95% | UACC-257 melanoma 95% | M14 melanoma 88.1%
active: K-562 leukemia 9.05%

CC1(C)CC[C@]23CC[C@]4(C)[C@H](CC[C@@H]5[C@@]6(C)CC[C@H](NCO)C(C)(C)[C@@H]6CC[C@]54C)[C@H]2[C@H]1OC3
active: K-562 leukemia 4.93%
inactive: DU-145 prostate 14.8% | MALME-3M melanoma 93.5% | MDA-MB-231 breast 19.7% | RXF 393 renal 56.3% | SF-268 CNS 77% | SF-295 CNS 59.6% | SF-539 CNS 69% | UACC-257 melanoma 103% | M14 melanoma 35.9%

C#Cc1cc(C(=O)Nc2ccc(CNCCN3CCOCC3)c(C(F)(F)F)c2)ccc1C
inactive: DU-145 prostate 97% | K-562 leukemia 67.1% | MALME-3M melanoma 92.1% | MDA-MB-231 breast 90.3% | RXF 393 renal 74.7% | SF-268 CNS 86.3% | SF-295 CNS 99.6% | SF-539 CNS 93.6% | UACC-257 melanoma 98.6% | M14 melanoma 101%

COc1ccc(C2c3[nH]c4ccc(Cl)cc4c3CCN2c2oc(CO)nc2C#N)cc1 (stereo not given)
inactive: DU-145 prostate 57.3% | K-562 leukemia 19.5% | MALME-3M melanoma 72.1% | MDA-MB-231 breast 59.7% | RXF 393 renal 62.8% | SF-268 CNS 53.6% | SF-295 CNS 45.6% | SF-539 CNS 40.3% | UACC-257 melanoma 67.5% | M14 melanoma 53.5%

CC1CC(=O)C2=C(C1)Nc1ccc(Br)cc1CC2c1c[nH]c2ccc(Br)cc12 (stereo not given)
active: SF-295 CNS 4.8%
inactive: DU-145 prostate 71.6% | K-562 leukemia 21.6% | MALME-3M melanoma 59.3% | MDA-MB-231 breast 68.8% | RXF 393 renal 69% | SF-268 CNS 67.8% | SF-539 CNS 54.8% | UACC-257 melanoma 67.9% | M14 melanoma 29%

C#CCOc1ccc(/C=N/Nc2nc(-c3ccc(OC)cc3)cs2)cc1
inactive: DU-145 prostate 78.7% | K-562 leukemia 47.7% | MALME-3M melanoma 83.9% | MDA-MB-231 breast 91.3% | RXF 393 renal 99.1% | SF-268 CNS 87.2% | SF-295 CNS 66.8% | SF-539 CNS 97.3% | UACC-257 melanoma 76.1% | M14 melanoma 93.1%

Cc1cc2nc(C(Cl)Cl)nc(-c3ccc(S(=O)(=O)N(C)C)cc3)n2n1
inactive: DU-145 prostate 45.1% | K-562 leukemia 14.1% | MALME-3M melanoma 17.3% | MDA-MB-231 breast 12.6% | RXF 393 renal 59.5% | SF-268 CNS 67.6% | SF-295 CNS 66.3% | SF-539 CNS 69.4% | UACC-257 melanoma 87% | M14 melanoma 37.1%

CN1CCN(Cc2ccc(NC(=O)c3cncc(C#Cc4cnc5ccc(OC6CCOCC6)nn45)c3)cc2C(F)(F)F)CC1
active: DU-145 prostate -89.5% | K-562 leukemia -0.118% | MALME-3M melanoma -87.5% | MDA-MB-231 breast -59.9% | RXF 393 renal -80.9% | SF-268 CNS -58.4% | SF-295 CNS -97% | SF-539 CNS -92.8% | UACC-257 melanoma -72.3% | M14 melanoma -91.2%
